From PubChem BioAssay (NCI)
About 83,000 compounds went through this panel and 20% of them were active in at least one assay; those are over-represented in the sample as a whole.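 Assay: single dose, 48 h. Readout: percent growth (0 = no net growth; negative = cell death). Active: <10.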 Active and inactive are the calls of the source.

Assays:
Test in all cases: NCI-60 one-dose screen, 48 h (100 = growth as untreated, 0 = no growth, -100 = all killed)
NCI-H23 lung = conditions: 10 µM unless noted
NCI-H226 lung = conditions: 10 µM unless noted
NCI-H322M lung = conditions: 10 µM unless noted
HOP-62 NSCLC = conditions: 10 µM unless noted
NCI-H460 lung = conditions: 10 µM unless noted
HOP-92 NSCLC = conditions: 10 µM unless noted
NCI-H522 lung = conditions: 10 µM unless noted
A549/ATCC NSCLC = conditions: 10 µM unless noted
786-0 renal = conditions: 10 µM unless noted
COLO 205 colon = conditions: 10 µM unless noted
DU-145 prostate = conditions: 10 µM unless noted
K-562 leukemia = conditions: 10 µM unless noted
MALME-3M melanoma = conditions: 10 µM unless noted
MDA-MB-231 breast = conditions: 10 µM unless noted
SF-268 CNS = conditions: 10 µM unless noted
SF-295 CNS = conditions: 10 µM unless noted
SF-539 CNS = conditions: 10 µM unless noted
M14 melanoma = conditions: 10 µM unless noted
RXF 393 renal = conditions: 10 µM unless noted
UACC-257 melanoma = conditions: 10 µM

Measured: growth

NC(=O)c1c(NC(=O)c2ccc(OCC3CCCO3)cc2)sc2c1CCCC2 (centres undefined)
inactive: NCI-H23 lung 100% | NCI-H226 lung 83.8% | NCI-H322M lung 99.8% | HOP-62 NSCLC 108% | NCI-H460 lung 106% | HOP-92 NSCLC 66.9% | NCI-H522 lung 87.3% | A549/ATCC NSCLC 35.5% | 786-0 renal 95.5% | COLO 205 colon 111% | DU-145 prostate 105% | K-562 leukemia 134% | MALME-3M melanoma 82.4% | MDA-MB-231 breast 96.6% | SF-268 CNS 109% | SF-295 CNS 93.8% | SF-539 CNS 100% | M14 melanoma 108%

CCCCCCCCCCCCOB(OCCCCCCCCCCCC)OCCCCCCCCCCCC
inactive: NCI-H23 lung 88.3% | NCI-H226 lung 99.3% | NCI-H322M lung 101% | HOP-62 NSCLC 94.5% | NCI-H460 lung 109% | HOP-92 NSCLC 101% | NCI-H522 lung 95.2% | A549/ATCC NSCLC 97.8% | 786-0 renal 120% | COLO 205 colon 98.2% | DU-145 prostate 100% | K-562 leukemia 92.5% | MALME-3M melanoma 90.4% | RXF 393 renal 114% | SF-268 CNS 97.2% | SF-295 CNS 104% | SF-539 CNS 106% | UACC-257 melanoma 95.4% | M14 melanoma 117%

C/C1=C\CCC2(C)OC2CC2CCC(C)(O)C(CC1)C2(C)C (centres undefined)
active: HOP-92 NSCLC -16.4%
inactive: NCI-H23 lung 99% | NCI-H226 lung 107% | NCI-H322M lung 96.5% | HOP-62 NSCLC 101% | NCI-H460 lung 106% | NCI-H522 lung 88% | A549/ATCC NSCLC 98% | 786-0 renal 98.9% | COLO 205 colon 109% | DU-145 prostate 96.1% | K-562 leukemia 104% | MALME-3M melanoma 93.5% | MDA-MB-231 breast 105% | SF-268 CNS 103% | SF-295 CNS 55.5% | SF-539 CNS 88.1% | M14 melanoma 98.7%

CSc1nc(-c2cc3ccccc3o2)cc(-c2ccc(Cl)cc2)c1C#N
active: SF-295 CNS 9.92% | SF-539 CNS -7.47%
inactive: NCI-H23 lung 44.8% | NCI-H226 lung 39.1% | NCI-H322M lung 82.2% | HOP-62 NSCLC 69.8% | NCI-H460 lung 24% | HOP-92 NSCLC 10.3% | NCI-H522 lung 25.6% | A549/ATCC NSCLC 32% | 786-0 renal 90.3% | COLO 205 colon 42.7% | DU-145 prostate 68.5% | K-562 leukemia 63.4% | MALME-3M melanoma 89.3% | MDA-MB-231 breast 27.8% | SF-268 CNS 51.7% | M14 melanoma 67.6%

COc1ccc(NC(=O)/N=c2\oc3c(OC)cccc3cc2-c2cc3ccccc3[nH]2)cc1
active: HOP-92 NSCLC -9.99%
inactive: NCI-H23 lung 53.2% | NCI-H226 lung 67.7% | NCI-H322M lung 74% | HOP-62 NSCLC 22.6% | NCI-H460 lung 49.4% | NCI-H522 lung 76.3% | A549/ATCC NSCLC 55.7% | 786-0 renal 10.7% | COLO 205 colon 97.8% | DU-145 prostate 69.3% | K-562 leukemia 86.3% | MALME-3M melanoma 57.3% | MDA-MB-231 breast 36.3% | SF-268 CNS 70% | SF-295 CNS 52.1% | SF-539 CNS 35.3% | M14 melanoma 93.5%

Cc1cc(Cl)ccc1OC(C)C(=O)Nc1nnc(C2CC2)s1 (centres undefined)
inactive: NCI-H23 lung 76.7% | NCI-H226 lung 98.5% | NCI-H322M lung 124% | HOP-62 NSCLC 94.7% | NCI-H460 lung 114% | HOP-92 NSCLC 81.3% | NCI-H522 lung 94.6% | A549/ATCC NSCLC 86.3% | 786-0 renal 92.7% | COLO 205 colon 105% | DU-145 prostate 102% | K-562 leukemia 120% | MALME-3M melanoma 119% | MDA-MB-231 breast 95.1% | SF-268 CNS 111% | SF-295 CNS 89% | SF-539 CNS 101% | M14 melanoma 113%

C/C(=N\NC(=O)CC#N)c1cc2cc(Cl)ccc2o1
active: HOP-92 NSCLC -13.3%
inactive: NCI-H23 lung 97.2% | NCI-H226 lung 94.6% | NCI-H322M lung 97.2% | HOP-62 NSCLC 92.8% | NCI-H460 lung 94.2% | NCI-H522 lung 84.4% | A549/ATCC NSCLC 111% | 786-0 renal 105% | COLO 205 colon 99.7% | DU-145 prostate 103% | K-562 leukemia 96.6% | MALME-3M melanoma 102% | MDA-MB-231 breast 93.9% | SF-268 CNS 102% | SF-295 CNS 99.7% | SF-539 CNS 82.9% | M14 melanoma 104%

Clc1ccc(-c2nc(-c3ccco3)cn3ccnc23)cc1
active: A549/ATCC NSCLC -1.62% | 786-0 renal -41.1%
inactive: NCI-H23 lung 61% | NCI-H226 lung 46.3% | NCI-H322M lung 11.4% | HOP-62 NSCLC 31.4% | NCI-H460 lung 14.5% | HOP-92 NSCLC 34.7% | NCI-H522 lung 61.5% | COLO 205 colon 75% | DU-145 prostate 67.3% | K-562 leukemia 68.9% | MALME-3M melanoma 77% | RXF 393 renal 41.6% | SF-268 CNS 64.3% | SF-295 CNS 15.1% | SF-539 CNS 62.2% | UACC-257 melanoma 75.2% | M14 melanoma 97.4%

CC(Br)C(Br)c1cc2c(cc1Br)OCO2 (centres undefined)
inactive: NCI-H23 lung 96.4% | NCI-H226 lung 99.3% | NCI-H322M lung 87.5% | HOP-62 NSCLC 68% | NCI-H460 lung 126% | HOP-92 NSCLC 106% | NCI-H522 lung 87.2% | A549/ATCC NSCLC 72.4% | COLO 205 colon 90.2% | DU-145 prostate 108% | K-562 leukemia 112% | MALME-3M melanoma 100% | MDA-MB-231 breast 110% | RXF 393 renal 104% | SF-268 CNS 99.6% | SF-295 CNS 98.5% | SF-539 CNS 91.1% | M14 melanoma 94.3%
